Source: PubChem BioAssay (National Center for Advancing Translational Sciences (NCATS))
Most compounds without a hit are left out; they make up all but 11% or so of the library.
IL1B secr inh: inhibitors of inflammasome signaling (IL-1 beta secretion); activity change, % at 57.5 µM; AID 743279; 4.7% of 360,000 active; THP-1 LPS/ATP IL-1B secretion, AlphaLISA, 16 h; active compounds read low; in the data active means activity change below about -50%; inconclusive means mostly about -30% to -49%; further: on the % scale 0 is the no-effect control and ±100 the full control effect
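THP-1 cells pretreated 1 hr with compounds (up to 57.5 uM final), then stimulated with LPS (250 ng/mL final) plus ATP (1.25 mM final); secreted IL-1B measured by AlphaLISA after 16 hr, decreased signal indicating inhibition.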
VP16 counter: inhibits Gal4-VP16 luciferase reporter, ROR gamma counter-screen; Drosophila S2 Gal4-VP16 UAS-luciferase, luminescence, 20 h; Potency, µM (top dose mostly 53.6 µM), for inactives: at the top dose activity, negative = inhibition, most hits filed as inhibitors; 3.5% of 310,000 active;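 further: Gal4-VP16 expression switched on by copper sulfate through the metallothionein promoter; potency means the concentration at half of the fitted maximal effect; on the % scale 0 is the no-effect control and ±100 the full control effect; nearly all actives have a fitted effect of over 50% in size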
MCF10A rerep: DNA re-replication induction in MCF 10a cells; AID 624296; Potency, µM (top dose mostly 46.1 µM), inactives show at the top dose activity, positive = re-replication, usual class: activators; 2.9% of 350,000 active; MCF 10A DNA re-replication, Hoechst nuclear intensity, 48 h; further: potency means the concentration at half of the fitted maximal effect; % of control where 0% means no effect; nearly all actives have a fitted effect of over 50% in size
SW480 rereplic: DNA re-replication induction in SW480 cells; AID 624297; SW480 DNA re-replication, Hoechst DNA content imaging, 48 h; Potency, µM (highest dose often 46.1 µM), without a hit: top-dose re-replication activation, most hits filed as activators; 1.8% of 340,000 active; further: potency means the concentration at half of the fitted maximal effect; % of control where 0% means no effect; nearly all actives have a fitted effect of over 55% in size
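Image-based read-out: total Hoechst fluorescence of nuclei (405 nm excitation, 500-530 nm emission), with hits raising the fraction of high-intensity nuclei. SW480 colon cells incubated 48 hr with compounds at 37 C.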
RORg inh: inhibitors of mouse ROR gamma transcriptional activity; 5.4% of 310,000 active; Potency, µM (titrated, usually from 53.6 µM), without a hit: at the highest dose activity change, negative = inhibition, hits mostly inhibitors; AID 2551; Drosophila S2 Gal4-RORgamma UAS-luciferase reporter, 20 h; P51450; further: potency means the concentration at half of the fitted maximal effect; on the % scale 0 is the no-effect control and ±100 the full control effect; nearly all actives have a fitted effect of over 60% in size
Target sequence (P51450 whole entry, looked up, the tested form may be a part): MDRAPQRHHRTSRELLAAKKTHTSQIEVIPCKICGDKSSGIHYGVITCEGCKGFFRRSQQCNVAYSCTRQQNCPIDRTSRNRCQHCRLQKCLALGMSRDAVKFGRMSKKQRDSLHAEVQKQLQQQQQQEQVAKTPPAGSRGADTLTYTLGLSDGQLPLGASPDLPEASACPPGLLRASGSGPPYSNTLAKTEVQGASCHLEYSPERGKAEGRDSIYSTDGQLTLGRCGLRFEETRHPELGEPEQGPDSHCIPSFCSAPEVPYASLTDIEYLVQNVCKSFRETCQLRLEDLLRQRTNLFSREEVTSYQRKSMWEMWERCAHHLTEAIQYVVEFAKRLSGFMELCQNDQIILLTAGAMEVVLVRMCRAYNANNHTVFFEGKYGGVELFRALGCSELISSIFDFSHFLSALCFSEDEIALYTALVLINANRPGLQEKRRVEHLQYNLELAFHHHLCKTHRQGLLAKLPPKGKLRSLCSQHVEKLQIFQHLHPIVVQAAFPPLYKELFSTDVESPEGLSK
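Compounds are pin-transferred onto Drosophila Schneider cells expressing a copper-inducible Gal4–ROR gamma transactivation domain fusion. After 1 hr, copper sulfate is added to 700 uM final; luciferase is read 20 hr later.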
Numbers without * were called inactive; i = inactive; ? = inconclusive; / = not tested or not shown; [ ] = dose if it differs, or a comment. Unless noted, the call rests on the fitted dose curve; in most records, active means well fitted curve in the direction sought with a large enough effect; inconclusive means small, poorly fitted or top-dose-only effect, or another doubt; inactive means no such curve, though single readings can be large; an effect the other way counts as inactive or inconclusive.

SMILES | IL1B secr inh | VP16 counter | MCF10A rerep | SW480 rereplic | RORg inh
CN(C)CCCNc1cc(Cl)c(S(=O)(=O)N2CCCCC2)cc1C(=O)O | 7 | -10% | 2.6µM* | -3% | 14%
C/C(=C\C(=O)c1ccc(Cl)cc1)Nc1ccc(Br)cc1 | -50* | / | -7% | 1% | /
C/C(CC(=O)NC12CC3CC(CC(C3)C1)C2)=N\NC(=O)c1ccc(F)cc1 | 0 | ? | -8% | 4% | 18µM*
NS(=O)(=O)c1ccc(N=C2C(=O)Nc3ccccc32)cc1 | 1 | -12% | 11% | 2% | 5%
CC(C)Oc1ccc(CN2CCCC(CO)(Cc3ccc(F)cc3)C2)cc1 (configuration not stated) | -72* | -3% | 5% | ? | -20%
COc1ccccc1N(CC(=O)Nc1cccc(C(F)(F)F)c1)S(C)(=O)=O | -5 | 9% | 1% | 4% | 23%
FC(F)(F)c1ccc(N/N=C/c2cccnc2)nc1 | -97* | 7% | 2% | ? | 34%
C=CCCC | / | -2% | / | / | 6%
ClC(Cl)(Cl)C1=NCc2nnn(Cc3ccccc3)c2N1 | 25 | / | / | / | /
CC(C(c1ccc2c(c1)OCO2)c1c(N)n(C)c(=O)n(C)c1=O)[N+](=O)[O-] (configuration not stated) | -12 | / | 12µM* | ? | /
Cc1c(Cl)cccc1NC(=S)N(CCCN1CCOCC1)Cc1cccs1 | -4 | ? | 18% | -3% | 10µM*
C=CCNc1ncnc2c1[nH]c1ccc(Cl)cc12 | -122* | ? | 20% | 1% | -13%
Cc1cc(=O)[nH]c(SCC(=O)Nc2nc3ccccc3s2)n1 | 60 | 6% | 0.58µM* | ? | ?
COc1ccc(C(=O)CCc2ccccc2)cc1 | -52* | -2% | -2% | -6% | 6%
CC(=O)C[C@H](O)[C@@H](NC(=O)OC(C)(C)C)C(C)C | / | -4%[10 µM] | / | / | -3%[10 µM]
COc1ccc(NC(=O)c2ccccc2)c([N+](=O)[O-])c1 | -8 | 28% | ? | ? | ?
O=C(COc1cccc2cccnc12)N/N=C/c1cccn1-c1ccc(F)cc1 | -89* | 0% | ? | -11% | 17%
O=C(/C=C/c1ccccc1)Nc1cccc(C(=O)NCCCCc2ccccc2)c1 | 22 | / | ? | 2% | /
CC1(C)CC(=O)C2=C(C1)NC1=C(C(=O)c3ccccc31)C2c1cc([N+](=O)[O-])ccc1O (configuration not stated) | -62* | 1% | ? | ? | 8%
COC(=O)[C@@]1(Cc2ccc(F)cc2)[C@H]2c3cc(C(=O)N4CCCC4)n(Cc4ccccc4)c3C[C@H]2CN1C(=O)c1ccccc1 | -51* | -19% | / | / | 32%
CCOc1ccc2c(c1)OC(c1ccccc1)(C(F)(F)F)NC2=O (configuration not stated) | 17 | -5% | 12% | -1% | -9%
Cc1cccc(-n2c(SCC(N)=O)nc3c(c2=O)C2(CCCC2)Cc2ccccc2-3)c1 | -19 | -14% | 11% | 18% | 23%
N#C/C(=C(/O)c1ccc(Br)s1)c1nc2ccccc2[nH]1 | 18 | 0% | 2.9µM* | 7.3µM* | 1µM*
COc1ccc(Cl)c2sc(N3CCN(C(=O)c4ccco4)CC3)nc12 | -6 | / | 10% | -4% | /
O=P(O)(CCc1ccncc1)CN1CCCCC1 | 1 | 2% | 5.8µM* | ? | 0%
SMILES | IL1B secr inh | VP16 counter | MCF10A rerep | SW480 rereplic | RORg inh
CS(=O)(=O)c1ccc2nc(NC(=O)Nc3ccc(Cl)c(Cl)c3)sc2c1 | 0 | -4% | -2% | -3% | 6%[10 µM]
CC(=NNC(=S)Nc1cccc(Cl)c1)c1ccccn1 | -88* | / | ? | ? | /
CN(C)c1ccc(N/C=C/C(=O)c2ccc(F)cc2)cc1 | -29 | ? | ? | ? | 10µM*
CCN(Cc1nc2ccccc2c(=O)[nH]1)Cc1nc2cc(OC)c(OC)cc2c(=O)[nH]1 | -21 | 2.2µM* | 0% | 7% | 1.3µM*
Cc1cc2nc(-c3nnnn3-c3c(C)cccc3C)c(=O)[nH]c2cc1C | -1 | / | / | / | /
CCOC(=O)[C@]12CCCC=C1N(CCC1=CCCCC1)C(=O)[C@H](CC(=O)NCc1ccc(OC)c(OC)c1)C2 | -14 | / | / | / | /
Nc1nc2ccccc2n1C(=O)c1cccs1 | -8 | 2.8µM* | 2% | 3% | 0.89µM*
C#CCOCCOCCOCCNc1nc(N2CCN(C(=O)CCCCCCCCCCNC(=O)[C@@H](CCSC)n3cc(CCO)nn3)CC2)nc(N2CCN(C(=O)CCCCCCCCCCNC(=O)[C@@H]([C@H](C)O)n3cc(C)nn3)CC2)n1 | ? | / | 16µM* | -2% | /
COc1ccc(CCC(=O)NNC(=O)Nc2ccccc2Cl)cc1 | 16 | 2% | 1% | 1% | 5%
COc1cccc(N=Nc2c(C)[nH]n(-c3ccccc3)c2=O)c1 | -8 | ? | -3% | -22% | -2%[1.91 µM]
NC(=O)CC(NC(=O)c1ccccc1)c1ccc(N2CCC(Cc3ccccc3)CC2)c([N+](=O)[O-])c1 (configuration not stated) | -20 | 11µM* | ? | 10% | ?
CN(C)c1ccc(C(=O)C(=O)N2CCN(c3ccccc3)CC2)cc1 | -2 | / | / | / | /
Cc1ccc(NC(=O)Cc2nc(CN(C)CC(=O)Nc3ccc(C)cc3)cs2)cc1 | -15 | / | 4% | -6% | /
c1ccc2sc(-n3cc(C4CCCCC4)nn3)nc2c1 | 76 | / | / | / | /
COCc1ccc(-c2c(-c3cc(OC)cc(OC)c3)oc(=O)c3cc(OC)c(OC)cc23)cc1 | 0 | / | 2% | -10%[9.22 µM] | /
NNC(=S)NCCc1ccccc1 | 9 | 10µM* | 19% | 10% | 3.5µM*
COc1ccc2c(=O)c(-c3ccc(C)cc3)c(-c3ccccc3)oc2c1 | 0 | / | ? | -8% | /
COc1ccc(/C=N/NC(=O)c2ccc(CN3C(=O)c4cccc5cccc3c45)cc2)cc1O | 16 | -4% | 16µM* | -84% | 40%
O=[N+]([O-])c1cccc(-c2n[nH]c(=S)n2-c2ccc(Br)cc2)c1 | -5 | 0% | 0% | -8% | 10µM*
CCOc1cc(CNc2ccc(N3CCCC3)cc2)cc(Cl)c1OC | -99* | 15% | ? | 16µM* | -11%
O=C(COC(=O)CNC(=O)c1ccccc1F)NC1CC1 | 18 | / | -3% | -4% | /
CCOC(=O)[C@H]1[C@H]2COc3ccc(C)cc3[C@@H]2N2C(=O)c3ccc(Cl)cc3NC(=O)[C@@]12C | -2 | / | ? | 9% | /
O=c1cc(NCCO)c2ccccc2o1 | 0 | -12% | -1% | -80% | -14%
COc1cccc(/C=N/n2c(N)nc3ccccc32)c1OC | -68* | ? | 0% | 0% | ?
